Assay outcomes deposited in PubChem BioAssay by Sanford-Burnham Center for Chemical Genomics.
Only some compounds are listed: those with a hit (about 2.6% of all), similar ones and a draw of the others.
APOBEC3G inh – inhibitors of human APOBEC3G DNA deaminase; recombinant A3G, ssDNA deamination FAM/TAMRA fluorescence; inhibition, % at 20 µM; AID 493012; 0.28% of 330,000 active;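 active = inhibition of at least 40% at 20 µM, with no more than 30% in the related APOBEC3A deaminase screen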;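 also: plate controls were DMSO wells with A3G for no effect and wells lacking A3G enzyme for full effect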
PABP1 MLLE inh – blocks PAM2 peptide binding to the PABP1 MLLE domain. P11940. GST-MLLE / FITC-PAM2 fluorescence polarization. 0.36% of 360,000 active. inhibition, % at 20 µM; in the data active = inhibition above about 35%, passing the limit was not always enough;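 also: plate controls were DMSO wells with GST-MLLE for no effect and wells lacking GST-MLLE protein for full effect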
PHOSPHO1 inh – PHOSPHO1 (human) inhibition | 1.1% of 290,000 active | inhibition, % at 13.3 µM | Q8TCT1 | recombinant PHOSPHO1, absorbance phosphatase assay; in the data active = inhibition above about 60%
Target sequence (Q8TCT1 whole entry, looked up): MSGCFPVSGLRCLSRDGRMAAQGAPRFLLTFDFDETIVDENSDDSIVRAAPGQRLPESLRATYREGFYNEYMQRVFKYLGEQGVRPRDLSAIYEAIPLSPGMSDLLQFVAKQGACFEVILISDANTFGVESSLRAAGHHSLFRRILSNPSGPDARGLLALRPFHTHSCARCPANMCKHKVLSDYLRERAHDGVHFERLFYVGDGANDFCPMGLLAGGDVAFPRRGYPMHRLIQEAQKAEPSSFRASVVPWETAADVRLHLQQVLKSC
A3A deaminase – human APOBEC3A DNA deaminase inhibition; P31941; recombinant A3A, FAM/TAMRA ssDNA deamination fluorescence; inhibition, % at 20 µM; 0.41% of 330,000 active;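 active = at least 40% inhibition at 20 µM here, with at most 30% in a related deaminase screen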;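 also: plate controls were A3A with DMSO for no effect and wells lacking A3A enzyme for full effect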
Target sequence (P31941 whole entry, looked up): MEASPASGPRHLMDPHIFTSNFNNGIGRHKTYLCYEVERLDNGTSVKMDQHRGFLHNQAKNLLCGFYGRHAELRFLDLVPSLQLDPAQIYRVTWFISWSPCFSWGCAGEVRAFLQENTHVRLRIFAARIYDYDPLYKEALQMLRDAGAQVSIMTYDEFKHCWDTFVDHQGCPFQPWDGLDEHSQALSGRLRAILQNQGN
eIF4H inh – inhibitors of RNA binding by human eIF4H; 0.94% of 290,000 active; inhibition, % at 35 µM; AID 2012; eIF4H fluorescence polarization binding assay;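 also: calls also rest on retests at 20 µM and on dose response follow-up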
PABP FP inh – blocks human PABP binding to poly(A) RNA; P11940; fluorescence polarization; calls only at 35 µM; 1% of 290,000 active;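 also: calls also rest on retests at 20 µM and on dose response follow-up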
* marks the source's active call; other numbers are inactive results; i = inactive; ? = inconclusive; . = not tested or not shown; + = active, no number. Unless noted, no rule for the calls is given here.

SMILES	APOBEC3G inh	PABP1 MLLE inh	PHOSPHO1 inh	A3A deaminase	eIF4H inh	PABP FP inh
O=C(Nc1nc2ccc([N+](=O)[O-])cc2s1)c1ccco1	6	.	20	8	-18	i
O=C(Cc1cccs1)NNC(=S)NCc1ccc(Cl)cc1	-4	-43	100*	-2	14	i
O=C(COC(=O)/C=C/c1ccc(F)cc1)NC1CCS(=O)(=O)C1 (stereo unspecified)	-4	-3	.	1	.	.
CC(Sc1nnnn1C)C(=O)Nc1ccc(Oc2ccccc2)cc1 (stereo unspecified)	2	-9	-7	3	-9	i
CC(C)(C)NC(=S)NC(=O)C12CC3CCC(CC(C3)C1)C2	0	23	7	0	-8	i
COCCN(C(=O)COC(=O)C1CC1)c1c(N)n(Cc2ccccc2)c(=O)[nH]c1=O	-10	-29	.	4	.	.
CCOC(=O)c1ccc(N2C(=O)CC(Sc3nc(C)cc(C)n3)C2=O)cc1 (stereo unspecified)	-8	20	5	-4	-4	i
CC(=O)Nc1ccc(S(=O)(=O)NNC(=O)c2cccc(Br)c2)cc1	-4	3	-38	-1	-4	i
COc1cccc(NC(=O)CN(C)C(=O)c2cccc(S(=O)(=O)Nc3ccc(C)cc3)c2)c1	-6	2	.	-4	.	.
CCN(c1ccc(NC(=O)CSc2nnc3nc(C)cc(C)n23)cc1)C(C)C	6	-9	73*	4	-4	i
C[C@@H]1CN([C@@H](C)CO)C(=O)c2cc(NC(=O)Nc3ccc(F)cc3)ccc2O[C@@H]1CN(C)Cc1ccc(Oc2ccccc2)cc1	-2	-3	.	-1	.	.
CCN(CC(=O)NCc1cccs1)C(=O)c1ccc(Cl)c(Cl)c1	-6	9	.	-6	.	.
CNc1ccc(Br)cc(C(=O)/C=C/c2ccc3c(c2)OCO3)c1=O	25	-23	-135	34	92*	+
Cn1nc(C(=O)O)c(=O)n(C)c1=O	.	40*	.	.	.	.
CCOc1cccc(C(=O)Nc2nnc(-c3ccco3)s2)c1	-5	0	76*	-1	45	i
CC(C)(C)CC(=O)NC(=S)N1CCCCCC1	-7	13	69*	0	2	i
COC(=O)C1=C(C)N(Cc2ccccc2)C(=NCc2ccc(OC)cc2)N[C@H]1c1cccc(F)c1	37	-115	-37	70	1	+
CC1(C)CC(=O)C(C=Nc2ccc(Cl)cn2)=C(O)C1	-2	17	-17	-2	-6	i
CC(C)NC(=O)c1sc2nc3c(c(-c4cccs4)c2c1N)CN(C)CC3	0	66	63*	-2	127	i
CCn1c(/C=C/c2c[nH]c3ccccc23)nc2ccccc2c1=O	-12	-6	41	-3	-3	i
COc1ccc(C2=NN(C(=O)CCCC(=O)O)C(c3cn(-c4ccccc4)nc3-c3ccccc3)C2)cc1 (stereo unspecified)	-2	-7	8	0	74*	i
O=C1CC(/C=C/c2ccco2)=Nc2ccccc2N1	12	34	-9	11	95*	+
Cc1ccc(C(=O)NCc2ccccn2)cc1Cl	-3	-3	60*	-2	6	i
CCN(CC)C(=O)CSC(=Nc1ccccc1F)NC#N	-2	-30	-13	-5	46*	+
CC(C)(C)OC(=O)N1CCN(C(=O)c2nc[nH]c2C(=O)N2CCN(C(=O)OC(C)(C)C)CC2)CC1	-10	5	.	0	.	.
SMILES	APOBEC3G inh	PABP1 MLLE inh	PHOSPHO1 inh	A3A deaminase	eIF4H inh	PABP FP inh
O=C(N/N=C/C=C/c1ccco1)c1cnccn1	15	15	20	34	74	i
CCC(CC)C(=O)Nc1cc([N+](=O)[O-])ccc1F	-6	-5	2	1	-4	i
COCCNc1nc(=S)[nH]c2cc(OC)c(OC)cc12	-4	-98	68*	-4	0	i
CC(=O)c1ccc2c(c1)C1C=CCC1C(c1cc3c(cc1Br)OCO3)N2 (stereo unspecified)	-8	0	.	0	.	.
O=C(/C=C/c1ccc(Cl)cc1)Nc1nccs1	.	5	18	.	+	i
CCN1C(=O)/C(=C2/Sc3ccccc3N2CC)SC1=S	-5	9	41	-7	45	i
COc1c2c(c3c(c1OC)c(=O)c1ccccc1n3C)OCO2	.	55*	.	.	.	.
COc1ccc(NC(=O)c2ccco2)cn1	-13	52*	28	-6	?	?
O=C(CSc1nnc(COc2ccccc2)n1Cc1ccco1)c1ccc(F)cc1	-1	-90	78*	0	6	i
CCCN1C(=O)CC(Sc2ncccc2C(=O)O)C1=O (stereo unspecified)	-5	-2	37	-7	-1	i
CCN(CC)S(=O)(=O)c1ccc2oc(Nc3ccc(OC)cc3)nc2c1	-9	-3	-6	-3	-2	i
Cc1nc(CNC(=O)CC2C(=O)NCCN2Cc2ccc(F)cc2)cs1 (stereo unspecified)	-3	13	66*	-5	8	i
CCCCCSc1nnc(-c2cc(Br)ccc2N)c(=O)[nH]1	-1	-14	95*	-2	-7	i
Cc1nn(C)cc1CN(C)C(=O)c1cc(COc2ccc(F)cc2F)on1	-4	-12	64*	-1	-10	i
CCOC(=O)NC(=O)COC(=O)c1ccc(Sc2ncn[nH]2)c([N+](=O)[O-])c1	-16	-28	-10	-6	6	i
O=C(CSc1ncccn1)c1ccccc1Br	-5	24	61*	-2	0	i
COc1cccc(/C=N/NC(=S)Nc2cccnc2)c1	5	32	-46	-1	-10	?
COc1cc(C(=S)N2CCCC2)ccc1O	2	40*	31	1	2	i
CC1(C)CC(=O)C(C2=NC3(CCCCCC3)Cc3ccccc32)=C(O)C1	-6	-17	24	-3	-5	i
Cc1cc(O)c(C(C)C)cc1N=C1CSC(=O)N1	-4	32	87*	-3	3	i
COc1ccc(N2C(=O)[C@@H]3C(c4cccnc4)=NO[C@@H]3C2=O)cc1	2	14	24	4	8	i
O=C(CSc1nnc(-c2ccccn2)n1Cc1ccco1)c1ccc(-c2ccccc2)cc1	-2	-6	77*	-1	3	i
CN1CC[C@@H]2C(=O)N3CCc4ccc(Br)cc4[C@@H]3C[C@@H]21	.	-8	.	.	.	.
NC(=O)NOCc1c(F)cccc1Cl	-2	-5	37	3	6	+
